Assay outcomes deposited in PubChem by Johns Hopkins Ion Channel Center.
KCNQ2 pot: potentiators of rat KCNQ2 potassium channel | CHO-K1 KCNQ2, FluxOR thallium flux fluorescence; active compounds read high | 310,000 compounds, 0.54% hits | O88943 | AID 2239 | B-score at 10 µM;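 active = fluorescence ratio B-score at least 3 SD of library B-scores, with initial fluorescence B-score within 3 of them, cut at about 5.3 in these data; same plate scores as AID 2156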;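 also: B-score of peak minus minimum over baseline fluorescence ratio after K+ and Tl+ stimulus; positive B-score means potentiation of KCNQ2 with more thallium influx and brighter signal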
Target sequence (O88943 whole entry, looked up): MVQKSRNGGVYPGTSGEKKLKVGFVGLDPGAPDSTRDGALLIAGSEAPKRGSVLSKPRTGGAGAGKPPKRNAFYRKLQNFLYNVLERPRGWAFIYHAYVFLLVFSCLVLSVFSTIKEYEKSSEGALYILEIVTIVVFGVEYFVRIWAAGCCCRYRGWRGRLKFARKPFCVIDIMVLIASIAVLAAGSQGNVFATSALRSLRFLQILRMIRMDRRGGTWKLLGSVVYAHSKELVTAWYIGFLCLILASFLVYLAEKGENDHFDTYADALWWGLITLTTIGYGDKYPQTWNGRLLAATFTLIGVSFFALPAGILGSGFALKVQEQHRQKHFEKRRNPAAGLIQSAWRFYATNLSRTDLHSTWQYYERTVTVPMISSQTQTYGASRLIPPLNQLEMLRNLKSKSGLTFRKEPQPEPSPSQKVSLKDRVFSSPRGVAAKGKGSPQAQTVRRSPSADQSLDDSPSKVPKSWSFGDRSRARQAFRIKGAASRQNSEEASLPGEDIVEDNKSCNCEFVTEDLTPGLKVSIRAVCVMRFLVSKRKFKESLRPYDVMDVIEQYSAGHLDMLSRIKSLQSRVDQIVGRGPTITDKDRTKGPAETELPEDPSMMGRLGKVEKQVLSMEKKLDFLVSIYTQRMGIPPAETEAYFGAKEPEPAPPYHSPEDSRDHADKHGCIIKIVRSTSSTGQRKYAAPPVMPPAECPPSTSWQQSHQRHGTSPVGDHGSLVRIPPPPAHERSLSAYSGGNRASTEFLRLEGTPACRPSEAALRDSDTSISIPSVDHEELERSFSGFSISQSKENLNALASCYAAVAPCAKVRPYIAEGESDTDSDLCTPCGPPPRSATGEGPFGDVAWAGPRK
KCNQ2 block: blocks the rat KCNQ2 potassium channel | AID 2156 | CHO-K1 KCNQ2, FluxOR thallium flux, 20 min; active compounds read low | B-score at 10 µM | O88943 | 310,000 compounds, 1.1% hits;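 active = fluorescence ratio B-score at most minus 3 library SDs, with starting brightness B-score within 2 library SDs, cut at about -5.5 in these data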
Starred values were filed as active, the others as inactive; i = inactive; nt = no result shown. Hits are enriched below; roughly 1.6% of the tested compounds scored in any of these assays.

SMILES	KCNQ2 pot	KCNQ2 block
CCCCNC(=S)Nc1ccc([N+](=O)[O-])cc1	12*	i
Cc1cc(Oc2ccc(C(C)(C)C)cc2)nc(N2CCOCC2)n1	-6.2	-6.2*
CCCS(=O)(=O)c1c(S(=O)(=O)CCC)c2ccc(C(N)=O)cn2c1C(=O)c1ccc(OC)cc1	nt	i
O=C(O)c1ccc(CN2C(=O)c3cccc4c([N+](=O)[O-])ccc(c34)C2=O)cc1	-8.6	-8.6*
O=Cc1coc2ccc3ccccc3c2c1=O	-8.1	-8.1*
Cc1ccccc1NC(=O)COc1ccccc1C	nt	i
CC(Sc1ccccc1)C(=O)NCC(c1ccco1)N1CCCCC1 (centres undefined)	0.23	i
Cc1ccc(OCC(=O)Nc2ccon2)c([N+](=O)[O-])c1	0.89	i
COc1cccc(CNCC(O)(c2ccc(Cl)cc2)c2ccc(Cl)cc2)c1	nt	i
CC(C)(C)c1ccc(C(=O)NCC(=O)N2CCC3(CC2)NCCc2[nH]cnc23)cc1	1.9	i
COC(=O)c1sc(NC(=O)c2ccc(Cn3cc(Cl)cn3)o2)c(C#N)c1C	0.21	i
CCOC(=O)CN(Cc1ccccc1)C(=O)OC(C)(C)C	nt	i
NC(CSCc1cccc(Br)c1)C(=O)O (centres undefined)	-6	-6*
COc1ccc(CN2CCN(Cc3cccc(Oc4ccccc4)c3)CC2)c(OC)c1OC	-7.5	-7.5*
CN(C)c1ccc(/C=N/NC(N)=S)cc1[N+](=O)[O-]	0.32	i
COc1ccc(CNC(=O)CN(C(=O)c2snc(C(N)=O)c2N)c2ccccc2F)cc1	nt	i
COc1ccc(N2CCN(c3nc4ccccn4c(=O)c3/C=C(\C#N)S(=O)(=O)c3ccccc3)CC2)cc1	1.7	i
Cc1nn(-c2ccccc2)c(Cl)c1/C=C1\SC(=S)N(CCCCCC(=O)O)C1=O	1.5	i
CC(=O)Nc1ccc(NC(=O)c2ccc3c(c2)CCN3S(C)(=O)=O)cc1	nt	i
CC(=O)Sc1nc(-c2ccccc2)[nH]c1S(=O)(=O)c1ccc(C)cc1	-11	-11*
COc1cc(C2=NOC(C(=O)N3CCN(c4ccc(F)cc4)CC3)C2)cc(OC)c1OC (centres undefined)	nt	i
Cc1cc(N2CCOCC2)ccc1/C=C\[N+](=O)[O-]	-7.1	-7.1*
CC(C)(C)CC(=O)Nc1ccc(S(=O)(=O)N2CCCC2)cc1	0.97	i
COc1ccc(-n2cnnc2SCC(=O)Nc2cccnc2Cl)cc1	nt	i
CC(=O)N1CCOc2ccc(S(=O)(=O)NCCc3ccc(C)cc3)cc21	nt	i
SMILES	KCNQ2 pot	KCNQ2 block
CSc1nc(Cl)c(Cc2ccc(OC(C)C)cc2)c(N(C)C)n1	-6	-6*
Cc1cc(C)nc(/N=C(\NC(=O)C(C)(C)C)Nc2ccccc2)n1	1.3	i
Cc1ccc(S(=O)(=O)N2CCC(C(=O)OCC(=O)N(Cc3ccccc3)C(C)(C)C)CC2)cc1C	-6.5	-6.5*
COc1ccccc1NC(=O)COc1ccccc1C(=O)c1cnn(-c2ccccc2)c1	-6	-6*
O=C(CSc1nnnn1-c1ccccc1)NC1CCCc2ccccc21 (centres undefined)	nt	i
CCN(CC)c1ccc(NC(=O)C2CCCC2)cc1	3.5	i
C/C(=C\C(=S)Nc1ccccc1)Nc1cccc2ccccc12	nt	i
COc1ccccc1-n1nnnc1SCC(=O)Nc1ccc(C)c(N)c1	0.57	i
Cc1ccc(S(=O)(=O)N(CC(=O)NCc2ccco2)Cc2ccc(F)cc2)cc1	-7.3	-7.3*
CC(C)(C)c1ccc(OCCCCCCN2CCNCC2)cc1	nt	i
O=C(CCN1CCCCO1)N1CCCC(N2CCN(c3ccc(F)cc3)CC2)C1 (centres undefined)	nt	i
COCCNC(=O)/C(C#N)=C/c1cccs1	nt	i
CC1CCCCN1C(=O)c1cc(S(=O)(=O)N2CCCCC2)c[nH]1 (centres undefined)	0.7	i
CC(C)OC(=O)C(C)(C)Oc1ccc(C(=O)c2ccc(Cl)cc2)cc1	-8.1	-8.1*
CC(C)[C@@H](NC(=O)C1CCN(C(=O)[C@@H]2CCCN2C(=O)OC(C)(C)C)CC1)C(=O)NCc1ccc(F)cc1	0.59	i
Nc1c(Cl)cc(-c2csc(N3CCCC3c3nc4cc(Cl)c(Cl)cc4n3CCCO)n2)cc1Cl (centres undefined)	nt	i
CCC(C)(C)n1nnnc1C(c1cc2ccc(OC)cc2[nH]c1=O)N1CCc2ccccc21 (centres undefined)	-6.1	-6.1*
O=C(CC1C(=O)N(c2ccccc2)C(=S)N1c1ccccc1)c1ccccc1 (centres undefined)	nt	i
CCCCNc1c(-c2cccc(-c3cc(C(C)=O)cs3)c2)nc2ccc(C)cn12	nt	i
CC1CCC(C(C)C)C(OC(=O)C2=C3c4ccccc4S(=O)(=O)N3CC2)C1 (centres undefined)	-6.1	-6.1*
